# Bioassay records (PubChem BioAssay)
# Tat export inh – E. coli Tat export inhibitors, primary screen, MC4100, TorA-mCherry reporter, fluorescence, single point. hit rate 0.036% among 340,000. inhibition, % at 10 µM;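 active = mean replicate inhibition at least 50% and at least half of replicates individually reaching 50%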;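 also: exported cargo escapes ClpAP degradation while cytoplasmic cargo is degraded and loses fluorescence; 0% = median of neutral control wells and 100% = median of NaSCN control wells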
# AddAB inh – growth inhibition of E. coli expressing H. pylori AddAB, primary screen, AddAB inhibitor project, absorbance; inhibition, % at 11.9 µM; hit rate 0.29% among 330,000; in the data active = inhibition above about 12%;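 also: 0% = vehicle wells of infected cells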
# E coli growth-1 – E. coli V3065 growth inhibition, primary screen, counter-screen for AddAB inhibitor project, absorbance, OD600 | 18 h | inhibition, % at 11.9 µM | hit rate 0.27% among 330,000 | AID 449728, 2010;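 active = inhibition above the campaign's mean inhibition across all tested compounds plus 3 SD, cut at about 9.9% in these data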;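 also: uninfected addAB+ strain grown without phage in ampicillin broth; 0% = DMSO wells and 100% = ciprofloxacin 0.95 µg/ml wells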
# phage Ecoli inh – growth loss of phage-infected E. coli, primary screen, RecBCD inhibitor project, absorbance, with phage, HTS; AID 651602, 2012; hit rate 0.26% among 360,000; inhibition, % at 11.9 µM; in the data active = inhibition above about 11%
# E coli growth-2 – E. coli growth inhibition, primary screen, OD600; hit rate 0.21% among 330,000; AID 1053175, 2014; Escherichia coli growth, 23 h; active compounds read low; OD600 absorbance (concentration not given with the values);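 active = OD600 absorbance below the run mean of sample wells minus 3.6 SD, in any replicate, cut at about 0.56 in these data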
# AddAB confirm – growth loss of phage-infected E. coli expressing H. pylori AddAB, confirmation, AddAB inhibitor project, absorbance, E. coli V3065, T4 phage, triplicate; shares compounds with AddAB inh; OD; T4 phage with gene 2 nonsense mutations; inhibition, % at 11.9 µM; hit rate 64% among 880;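 active = mean inhibition above a set limit taken from the earlier primary screen, cut at about 13% in these data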;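 also: higher means less bacterial growth since AddAB block lets phage replicate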
# RecBCD counter – growth loss of RecBCD+ E. coli with mutant T4 phage, counter-screen for AddAB inhibitor project, absorbance, V66 E. coli; AID 488955, 2010; hit rate 73% among 880; shares compounds with AddAB inh; inhibition, % at 11.9 µM; OD growth;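 active = mean inhibition above the mean of solvent-only control wells plus 3 SD, cut at about 4% in these data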;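 also: optical density read after an 18 h incubation at 37 °C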
# Bact viability – bacterial viability inhibition counter-screen, confirmation, counter-screen for AddAB inhibitor project, absorbance; inhibition, % at 11.9 µM; absorbance (AddAB counterscreen); hit rate 35% among 880; shares compounds with AddAB inh; in the data active = inhibition above about 25%
# Active calls of the source: *; u = inconclusive; x = no result shown. In the library only some 0.5% were active in any assay of this set; here they are far more common.
SMILES,Tat export inh,AddAB inh,E coli growth-1,phage Ecoli inh,E coli growth-2,AddAB confirm,RecBCD counter,Bact viability
Cc1ccsc1C=NNC(=O)C1CC(=O)N(c2ccc(F)cc2)C1 (configuration not stated),x,x,x,x,0.63,x,x,x
CCc1ccc(NC(=O)NNC(=O)c2cc3ccccc3cc2O)cc1,-16.0,5.1,6.7,7.1,0.704,x,x,x
COc1ccc(CCN2C(=O)C3C4CC(C5C(C(=O)NN=Cc6ccc(Cl)cc6)=NOC45)C3C2=O)cc1OC (configuration not stated),x,x,x,x,0.787,x,x,x
CC1CCN(C(=O)CCC(=O)N2CC(C)Oc3ccccc32)CC1 (configuration not stated),-9.8,98.9*,31.9*,2.5,0.728,-2.7,0.7,-2.1
CCCSc1ccc(C2N[C@@](Cc3ccccc3)(C(=O)OC)C3C(=O)N(CC)C(=O)C23)cc1 (some centres not stated),x,x,x,x,0.692,x,x,x
COc1cc(C=NNc2ccc3ccccc3c2)ccc1OC(=O)c1ccco1,x,x,x,x,0.709,x,x,x
CC1=NN(C(=O)c2ccc(Cn3cc(Br)c([N+](=O)[O-])n3)o2)C(O)(C(F)(F)F)C1 (configuration not stated),-2.8,18.3*,7.8,9.1,0.665,8.0,2.5,5.1
Cc1ccc(-c2noc(N=O)c2NO)cc1,-14.6,24.0*,18.9*,4.9,0.613,33.1*,7.9*,31.2*
C(=C\c1ccco1)/c1nc2ccccc2[nH]1,-28.8,6.6,2.3,9.8,0.572,x,x,x
O=C1NC(=O)C(=Cc2ccccc2Oc2ccc(Cl)cc2)S1,x,x,x,x,0.708,x,x,x
COC(=O)CC1c2cc(C(F)(F)F)ccc2S(=O)(=O)N1C1CCCCC1 (configuration not stated),x,x,x,x,0.669,x,x,x
Cc1ccc(C=C2CCC(C3CCCC3)C2=O)cc1 (configuration not stated),x,x,x,x,0.717,x,x,x
Cn1nc([N+](=O)[O-])c(C(C#N)c2ccccn2)c(Cl)c1=O (configuration not stated),3.0,12.8*,9.4,5.7,0.682,41.3*,6.1*,22.1
CC[n+]1ccccc1/C=C1\Sc2ccc(C)cc2N1C,-1.9,1.8,1.6,0.1,0.641,x,x,x
CCN1CCN(C2=C(NS(=O)(=O)c3ccc(Br)cc3)C(=O)c3ccccc3C2=O)CC1,-7.5,14.0*,10.9*,6.8,0.7,2.6,1.8,-2.1
Nc1nc(Cl)nc2c1ncn2C1OC(CO)C(O)C1O (configuration not stated),x,x,x,3.9,0.673,x,x,x
O=C(N/N=C/c1cc([N+](=O)[O-])ccc1O)c1cccc2cc[nH]c12,-2.9,14.2*,10.2*,4.8,x,2.8,7.0*,-1.3
Cc1ccc(NC(=O)CSc2n[nH]c(C)c2[N+](=O)[O-])cc1,-3.1,14.1*,6.8,8.5,0.682,1.5,4.7*,2.2
CC1C(=O)N2CCCc3cc(S(=O)(=O)N(C)c4ccccc4)cc1c32 (configuration not stated),-1.0,43.9*,23.0*,-1.6,0.658,1.4,-2.1,-0.1
O=C(CN1C(=O)S/C(=C\c2ccc(Cl)cc2)C1=O)NNC(=O)c1ccccc1O,-2.7,15.8*,6.1,8.8,0.684,8.8,5.5*,9.2
COc1ccc(NC(=O)Nc2cccc3c2OC(CN(C)S(=O)(=O)c2ccccc2)C(C)CN(C(C)CO)C3=O)cc1 (configuration not stated),x,x,x,x,0.622,x,x,x
Cc1ccnc(NC(c2cccnc2)c2ccc3cccnc3c2O)c1 (configuration not stated),u,12.2*,12.1*,14.8*,0.648,11.8,12.4*,5.2
Cc1nnsc1C(=O)NNc1ccc(Cl)cc1,2.7,0.4,-0.5,0.3,0.672,x,x,x
O=c1c2ccccc2nc(/C=C/c2ccc([N+](=O)[O-])o2)n1CCCO,1.1,31.1*,20.0*,9.4,0.684,97.6*,10.8*,41.2*
COc1ccccc1/C=C1\SC(=S)N(CCC(=O)NNC(=O)c2ccccc2O)C1=O,0.1,19.6*,18.2*,x,0.751,15.4*,18.7*,13.9
